A short description of experiment [1]: human astrocyte viability loss, single and combined drugs, cytotoxicity control for chromothriptic childhood tumor combination screen, cell-based, BGB or cisplatin IC20 combos (AID 1671460; in the data active = inhibition above about 80%;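 note: cells exposed to compounds for 96 hours before viability readout; 0% = vehicle and 100% = killing control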). As to conditions: Human astrocytes, drug combinations, stronger effect = higher value.
Experiment [2] can be described thus: kinase inhibitors against Plasmodium liver-stage infection, cell-based, known kinase inhibitor set, luminescence, hepatoma host viability (AID 624392).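 Note: infected cells incubated roughly two days before readout.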 As to conditions: Plasmodium liver stage in hepatoma cells, luciferase luminescence, concentration not given here; liver cell % of control: measured here: host liver cell viability; parasite % of control: stronger effect = lower value.

For experiment [3], the target named is ATP-dependent translocase ABCB1 (Homo sapiens) (UniProt P08183). The experiment is described as follows: MDR1 (ABCB1) efflux transporter inhibition, cell-based (AID 377; in the data active = fluorescence slope change above about 50%). Conditions: MDR1-expressing cells, fluorescent substrate accumulation slope; stronger effect = higher value; concentration not given here.
In experiment [4] the target is Mitogen-activated protein kinase 7 (Homo sapiens) (UniProt Q13164). The experiment is described as follows: ERK5 transactivation activators in reporter cells, primary screen, cell-based, HTS (AID 1508626;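 active = luciferase signal above three times the same-plate solvent-only control wells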;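 note: luciferase driven by Gal4-ERK5 fusion binding five Gal4 sites before minimal TATA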). Conditions: HeLa Gal4-ERK5 transactivation, 18 h, at 5 µM, stronger effect = higher value.
A short description of experiment [5]: hESC survival regulators, cell-based (AID 493140).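 Note: cells exposed to compounds for four days before counting.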 Conditions: human embryonic stem cell survival screen; stronger effect = higher value.
Experiment [6] can be described thus: Cy5 fluorescence interference with SSB-bound oligo, artefact control for HCV NS3 helicase inhibitor project, biochemical, NIH Clinical Collection, E. coli SSB (AID 743268).
The test system of experiment [7] is Hepatitis C virus NS3 helicase. The experiment is described as follows: HCV NS3 helicase inhibitors, primary screen, biochemical, fluorescence polarization, NIH Clinical Collection (AID 743270). Conditions: NS3 helicase binding to Cy5-dT15 DNA, stronger effect = higher value, concentration not given here.
Experiment [8] deals with Single-stranded DNA-binding protein (Escherichia coli (strain K12)) (UniProt P0AGE0). The experiment is described as follows: E. coli SSB displacement from DNA, counter-screen for HCV NS3 helicase inhibitor project, biochemical, fluorescence polarization, NIH Clinical Collection (AID 743271; in the data active = inhibition above about 28%). Conditions: stronger effect = higher value, concentration not given here. Background: The purpose of a counterscreen is to sort out artefacts and off-target activity.

Experiment [9] is described as follows: fluorescence interference in NS3h assay format, artefact control for HCV NS3 helicase inhibitor project, biochemical, NIH Clinical Collection (AID 743272).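 Note: HCV NS3 helicase with a Cy5 labelled single stranded DNA probe.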 Conditions: fluorescence interference counterscreen, stronger effect = lower value.
Where [10] appears, read: measured here: combo with BGB IC20, at 0.5 µM.
[11] abbreviates: measured here: combo with cisplatin IC20, at 0.5 µM.

The structures appear in SMILES notation. “And” between values parts separate entries of the source, which are not always exact repeats. Equal values may be shown once. Inconclusive results are not listed. The source made the active and inactive calls. Unless noted, the rule behind the calls is not given here.

Broadly, the inhibition is the drop in the measured response relative to a control, in per cent.

Sequence of Mitogen-activated protein kinase 7 (Homo sapiens) (Q13164 whole entry, looked up, the tested form may be a part): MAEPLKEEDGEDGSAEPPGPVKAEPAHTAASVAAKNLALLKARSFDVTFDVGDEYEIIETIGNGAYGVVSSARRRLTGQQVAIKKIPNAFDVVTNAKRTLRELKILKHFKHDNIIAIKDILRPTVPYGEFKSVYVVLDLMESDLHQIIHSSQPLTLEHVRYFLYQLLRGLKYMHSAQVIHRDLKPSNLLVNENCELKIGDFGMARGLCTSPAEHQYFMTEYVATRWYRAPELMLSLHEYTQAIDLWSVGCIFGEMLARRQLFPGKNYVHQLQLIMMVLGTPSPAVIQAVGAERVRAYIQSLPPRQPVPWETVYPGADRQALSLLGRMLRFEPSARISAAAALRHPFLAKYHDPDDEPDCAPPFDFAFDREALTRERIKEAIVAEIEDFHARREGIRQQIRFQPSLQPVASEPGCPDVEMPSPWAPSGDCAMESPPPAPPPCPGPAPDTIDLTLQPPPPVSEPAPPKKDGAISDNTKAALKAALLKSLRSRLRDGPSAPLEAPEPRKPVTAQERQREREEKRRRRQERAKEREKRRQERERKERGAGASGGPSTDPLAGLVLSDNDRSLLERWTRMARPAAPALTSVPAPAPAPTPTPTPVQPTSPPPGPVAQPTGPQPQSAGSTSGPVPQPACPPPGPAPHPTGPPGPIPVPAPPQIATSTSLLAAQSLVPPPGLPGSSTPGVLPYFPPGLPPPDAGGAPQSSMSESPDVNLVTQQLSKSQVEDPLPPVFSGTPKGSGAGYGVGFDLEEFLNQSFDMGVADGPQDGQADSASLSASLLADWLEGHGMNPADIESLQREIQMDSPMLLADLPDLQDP
Sequence of ATP-dependent translocase ABCB1 (Homo sapiens) (P08183 whole entry, looked up, the tested form may be a part): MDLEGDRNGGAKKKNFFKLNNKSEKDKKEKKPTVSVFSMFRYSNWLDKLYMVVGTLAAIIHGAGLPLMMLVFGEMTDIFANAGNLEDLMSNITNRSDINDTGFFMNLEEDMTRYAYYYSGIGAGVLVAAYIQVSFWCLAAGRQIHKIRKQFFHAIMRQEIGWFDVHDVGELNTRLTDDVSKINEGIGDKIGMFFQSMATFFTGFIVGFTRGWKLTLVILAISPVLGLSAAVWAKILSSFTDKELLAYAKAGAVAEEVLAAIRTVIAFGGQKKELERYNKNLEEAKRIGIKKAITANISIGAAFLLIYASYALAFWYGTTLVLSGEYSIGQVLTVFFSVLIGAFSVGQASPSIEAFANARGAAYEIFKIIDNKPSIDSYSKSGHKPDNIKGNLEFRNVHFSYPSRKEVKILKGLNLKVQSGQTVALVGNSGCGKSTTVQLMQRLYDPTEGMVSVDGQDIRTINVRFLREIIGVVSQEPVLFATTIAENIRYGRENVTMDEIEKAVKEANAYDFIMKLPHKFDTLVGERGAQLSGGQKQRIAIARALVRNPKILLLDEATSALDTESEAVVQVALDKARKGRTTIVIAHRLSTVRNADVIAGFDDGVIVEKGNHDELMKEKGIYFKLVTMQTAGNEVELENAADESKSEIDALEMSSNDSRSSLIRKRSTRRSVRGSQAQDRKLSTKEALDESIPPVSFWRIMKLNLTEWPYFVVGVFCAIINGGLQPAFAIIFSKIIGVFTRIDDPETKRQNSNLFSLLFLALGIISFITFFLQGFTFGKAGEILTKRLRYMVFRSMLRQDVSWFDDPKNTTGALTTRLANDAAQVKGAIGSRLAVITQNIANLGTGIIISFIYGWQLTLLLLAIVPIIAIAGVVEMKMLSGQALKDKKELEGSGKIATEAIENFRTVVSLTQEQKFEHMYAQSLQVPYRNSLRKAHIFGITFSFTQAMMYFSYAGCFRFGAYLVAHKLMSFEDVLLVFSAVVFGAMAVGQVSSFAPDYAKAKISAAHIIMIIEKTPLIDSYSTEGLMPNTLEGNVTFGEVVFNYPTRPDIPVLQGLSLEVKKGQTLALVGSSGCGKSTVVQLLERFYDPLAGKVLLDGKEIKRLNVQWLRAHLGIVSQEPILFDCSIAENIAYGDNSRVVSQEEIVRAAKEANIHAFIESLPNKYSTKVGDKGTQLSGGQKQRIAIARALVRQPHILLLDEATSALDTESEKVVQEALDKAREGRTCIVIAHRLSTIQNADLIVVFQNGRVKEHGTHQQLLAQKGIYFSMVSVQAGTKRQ

Regarding `C[C@@]1(c2nc3c(C(N)=O)cccc3[nH]2)CCCN1`, the inhibition was -5.3% (inactive) and -11.3% (inactive) in experiment [1] (at 0.5 µM); -6.99% and -18.5% in [1] (setting [10]); -13.8% and -3.66% in [1] (setting [11]).
For the compound `Cc1ccc(NC(=O)c2ccc(CN3CCN(C)CC3)cc2)cc1Nc1nc(-c2cccnc2)cs1`, in experiment [2], the liver cell % of control was 46.6% and 78.6% and 98.8%; the parasite % of control is 29.5% (inactive) and 24.2% (inactive) and 36% (inactive).
`CC(C)[N+]1(C)[C@@H]2CC[C@H]1CC(OC(=O)C(CO)c1ccccc1)C2` (stereo partly specified): the fluorescence slope change in [3] was 52.9% (active). Also, in experiment [4], the luciferase signal is 44 AU (inactive).
Regarding `CCOC(=O)O[C@]1(C(=O)COC(=O)CC)CC[C@H]2[C@@H]3CCC4=CC(=O)C=C[C@]4(C)[C@H]3[C@@H](O)C[C@@]21C`, the survival in experiment [5] is 5.17 (inactive).
The same measure, in the same setting: under `CO[C@@]1(NC(=O)C2SC(=C(C(N)=O)C(=O)O)S2)C(=O)N2C(C(=O)O)=C(CSc3nnnn3C)CS[C@@H]21` (stereo partly specified) stands 11.4 (inactive).
With `O=C(NCC1(c2nc(-c3ccccc3)cs2)CCOCC1)c1cccc(-c2noc(C(F)(F)F)n2)c1`, the inhibition in experiment [1] (at 0.5 µM) was -27.1% (inactive) and -7.2% (inactive); in experiment [1] (setting [10]) it was -8.11% and -1.8%; in experiment [1] (setting [11]), -58.3% and -12.6%.
For the compound `CO[C@H]1C[C@H](O[C@H]2[C@H](C)[C@@H](O[C@@H]3O[C@H](C)C[C@H](N(C)C)[C@H]3OC(C)=O)[C@@H](C)C[C@@]3(CO3)C(=O)[C@H](C)[C@@H](OC(C)=O)[C@@H](C)[C@@H](C)OC(=O)[C@@H]2C)O[C@@H](C)[C@@H]1OC(C)=O`, the luciferase signal in experiment [4] was 232 AU (inactive).
Still for that read-out and setting: the figure for `CC1(C)S[C@@H]2[C@H](NC(=O)[C@H](NC(=O)N3CCNC3=O)c3ccccc3)C(=O)N2[C@H]1C(=O)O` is 60 AU (inactive).
As for `C[C@]12CC[C@@H]3c4ccc(OS(=O)(=O)O)cc4CC[C@H]3[C@@H]1CCC2=O`, the survival in [5] was 5.67 (inactive). Moreover, the fluorescence ratio in [6] is 1.03 (inactive); in experiment [9] it was 1.01 (inactive). For the same compound, the results for the inhibition in [7] and in [8] were -1.09% (inactive) and -2.76% (inactive), respectively. In addition, in experiment [4], the luciferase signal was 76 AU (inactive).
For the compound `C[C@@H]1CCC[C@H](C)N1NC(=O)c1ccc(Cl)c(S(N)(=O)=O)c1`, the fluorescence slope change in [3] was 11.3% (inactive). Besides, the luciferase signal in experiment [4] was 100 AU (inactive).
On to `NCc1ccccc1CC(=O)N[C@@H]1C(=O)N2C(C(=O)O)=C(CSc3nnnn3CC(=O)O)CS[C@H]12`, for which the survival in experiment [5] is 7.42 (inactive).
For the compound `CCOC(=O)NCCCC(=O)NCCc1ccccc1`, the inhibition was 6.08% (inactive) and 5.44% (inactive) in [1] (at 0.5 µM); 1.7% and -5.49% in experiment [1] (setting [10]); 7.7% and 23% in experiment [1] (setting [11]).
